Screens from PubChem BioAssay.
Most compounds without a hit are left out; they make up all but 13% or so of the library.
FMDV inh: antivirals against foot and mouth disease virus; 410,000 compounds, 1.2% hits; Potency, µM (titrated, usually from 57.9 µM), for inactives: at the highest dose activity change, negative = inhibition, hits mostly inhibitors; AID 1159524; FMDV antiviral cell-based qHTS; calls by dose curve; tested in HEK293T cells; further: read-out not given here; potency means the concentration at half of the fitted maximal effect; on the % scale 0 is the no-effect control and ±100 the full control effect; nearly all actives have a fitted effect of over 45% in size
Lassa entry inh: Lassa virus entry inhibition; Lassa virus pseudotype entry inhibition, cell reporter; Potency, µM (titrated, usually from 37.9 µM), inactives show at the top dose activity change, negative = inhibition, usual class: inhibitors; 300,000 compounds, 1.2% hits; calls by dose curve; tested in HEK293 cells; further: potency means the concentration at half of the fitted maximal effect; on the % scale 0 is the no-effect control and ±100 the full control effect; nearly all actives have a fitted effect of over 50% in size
Marburg entry inh: Marburg virus entry inhibition | Marburg virus pseudotyped entry inhibition, cell reporter | Potency, µM (top dose mostly 37.8 µM), without a hit: top-dose activity change, negative = inhibition, hits mostly inhibitors | 300,000 compounds, 1.8% hits | AID 540276; calls by dose curve; tested in HEK293 cells; further: potency means the concentration at half of the fitted maximal effect; on the % scale 0 is the no-effect control and ±100 the full control effect
HCV inh: HCV inhibition. Huh7.5.1 HCVcc-Cre infection, luciferase reporter, 44 h. 340,000 compounds, 3.4% hits. Potency, µM (series often up to 41.8 µM), for inactives: at the top dose activity change, negative = inhibition, most hits filed as inhibitors; active means well fitted inhibition curve with a large enough effect; inconclusive means small, poorly fitted or top-dose-only effect, or another doubt; inactive means no such curve, though single readings can be large or run the other way; further: potency means the concentration at half of the fitted maximal effect; on the % scale 0 is the no-effect control and ±100 the full control effect
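1,000 cells/well; 4 h culture; + compound; + HCVcc-Cre (~0.5 moi); 44 h; luciferase substrate, RT 15 min; read 15 sec.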
Shiga inhibitor: Shiga toxin inhibition | inhibition, % at 38.7 µM | 290,000 compounds, 9.2% hits | Vero cells, Shiga toxin protein synthesis inhibition reporter; in the data active means inhibition mostly above about 28%, no sharp cut-off; inactive means mostly below about 43%; further: 0% is about no effect
Cycloheximide cs: counter-screen hit for Shiga toxin inhibitors, cycloheximide; cell reporter, cycloheximide protein synthesis inhibition counterscreen; max response, %; 300,000 compounds, 12% hits; in the data active means max response mostly above about 13%, no sharp cut-off; inactive means mostly below about 14%; further: read at 38.3 µM for the half of the compounds with a filed dose; 0% is about no effect
* hit, by the source's call; [ ] = remark or other dose.

For O=C(Nc1ccc(NC(=O)c2cccnc2)cc1)c1ccccc1 the results were FMDV inh -3%, Lassa entry inh 0%, Marburg entry inh 6%[46.1 µM], HCV inh -4%, Shiga inhibitor 17 and Cycloheximide cs 1.
`Cc1nn(C(C)(C)C)c(OC(=O)c2ccc3c(c2)OCO3)c1S(=O)(=O)c1ccccc1` gave FMDV inh inconclusive, Lassa entry inh 8.9µM*, Marburg entry inh inconclusive, HCV inh -1%, Shiga inhibitor 45 and Cycloheximide cs 37*.
For CCc1sc(C(=O)Nc2ccc(NC(C)=O)cc2)cc1C the results were FMDV inh 15%, Lassa entry inh -5%, Marburg entry inh 3%, HCV inh -11%, Shiga inhibitor 27 and Cycloheximide cs 8.
For CC(=O)Nc1ccc(S(=O)(=O)N2CCN=C2SCc2ccc(C)cc2)cc1 the results were FMDV inh 5%, HCV inh inconclusive, Shiga inhibitor 88* and Cycloheximide cs 50*.
For COC(=O)c1cc2c(s1)-c1ccccc1CC2 the results were FMDV inh 28%, Lassa entry inh 2%, Marburg entry inh 3%[46.1 µM], HCV inh inconclusive, Shiga inhibitor active and Cycloheximide cs 62*.
For CC1CCC(NC(=S)NCCN(C)C)CC1 (stereo not drawn) the results were FMDV inh 64%, Lassa entry inh -25%, Marburg entry inh inconclusive, HCV inh -7%, Shiga inhibitor 45* and Cycloheximide cs 23*.
Screening Cn1c(=O)c(C(=O)Nc2ccccn2)c(O)c2ccccc21 returned FMDV inh -19%, Lassa entry inh inconclusive, Marburg entry inh inconclusive, HCV inh 14%, Shiga inhibitor 44* and Cycloheximide cs 33*.
For CCOc1ccc(NS(=O)(=O)c2ccc3[nH]cc(C(=O)NCC4CCCO4)c(=O)c3c2)cc1 (stereo not drawn) the results were FMDV inh 10%, Lassa entry inh -10%, Marburg entry inh 3%[46.1 µM], HCV inh 12%, Shiga inhibitor 10 and Cycloheximide cs 38.
For C/C(=N/NC(=O)c1ccccc1)c1ccc(NC(=O)C(F)(F)F)cc1 the results were FMDV inh 15%, Lassa entry inh 1%[46.1 µM], Marburg entry inh 0%[46.1 µM], HCV inh 1%, Shiga inhibitor 135* and Cycloheximide cs 43*.
Screening COc1cccc(C(=O)Nc2nc3nc(C)c(Cc4ccccc4)c(=O)n3[nH]2)c1 returned FMDV inh -4%, Lassa entry inh -2%[46.1 µM] and Marburg entry inh -4%[46.1 µM].
`COC(=O)c1c(NC(=O)Cc2coc3ccc(C(C)C)cc23)sc2c1CCC2` gave FMDV inh -16%, Lassa entry inh inconclusive and Marburg entry inh inconclusive.
COC(=O)Nc1ccc(S(=O)(=O)N2CCC(Cc3ccccc3)CC2)cc1 was read as FMDV inh -25%, Lassa entry inh 21µM*, Marburg entry inh inconclusive, HCV inh -20%, Shiga inhibitor -11 and Cycloheximide cs -2.
For Cc1cccc(C)c1NC(=O)CN1CCN(CCCC(c2ccc(F)cc2)c2ccc(F)cc2)CC1 the results were FMDV inh 0% and HCV inh 2µM*.
For Cc1cccc(NC(=O)CSc2ccc(-c3ccc4c(c3)OCO4)nn2)c1C the results were FMDV inh 2%, Lassa entry inh 0%, Marburg entry inh -1%, HCV inh 8%, Shiga inhibitor 22 and Cycloheximide cs 1.
For O=Cc1ccccc1-n1cccn1 the results were FMDV inh -12%, Lassa entry inh 8%, Marburg entry inh inconclusive, HCV inh -11%, Shiga inhibitor -9 and Cycloheximide cs 31*.
CC(=O)NCc1ccc(C(=O)CCl)s1 was read as FMDV inh 28µM*, Lassa entry inh inconclusive, Marburg entry inh 4.5µM*, HCV inh inconclusive, Shiga inhibitor 22 and Cycloheximide cs 5.
COc1ccc(NC(=O)C/C(C)=N/NC(=O)C(=O)Nc2cccc(Cl)c2C)c(OC)c1 was read as FMDV inh -1%, Lassa entry inh 6%[46.1 µM], Marburg entry inh inconclusive, HCV inh 19%, Shiga inhibitor 15 and Cycloheximide cs 8.
`CC(=O)c1ccc(NC(=O)c2ccc([N+](=O)[O-])o2)cc1` gave FMDV inh 45%, HCV inh inconclusive, Shiga inhibitor 98* and Cycloheximide cs 34*.
For CC(=O)C1=C(O)C(=O)N(Cc2ccccc2)C1c1ccc(F)cc1 (stereo not drawn) the results were FMDV inh -11%, HCV inh 13%, Shiga inhibitor -6 and Cycloheximide cs -2.
